# PubChem BioAssay (EPA / NIEHS)
# Where a structure was tested more than once in an assay, its records may differ in their call. The source made the active and inactive calls. Rule for the calls: active = hit-call score of the fitted dose curve at least 0.9, where 1 is the maximum; inactive = score below 0.9.
# Test: ATG_TA_CIS: Attagene CIS-FACTORIAL HepG2 Assay for human TA Basal Promoter (AID 2282964)
# Settings: HepG2 Attagene CIS-factorial TA basal promoter reporter; actives raise or lower the signal
# Protocol: ATG_CIS is a cell-based, multiplexed-readout assay that uses HepG2, a human liver cell line, with measurements taken at 24 hours after chemical dosing in a 24-well plate.ATG_TA_CIS is one of 52 assay component(s) measured or calculated from the ATG_CIS assay. It is designed to make measurements of mRNA induction, a form of inducible reporter, as detected with fluorescence intensity signals by Reverse transcription polymerase chain reaction (RT-PCR) and Capillary electrophoresis technology.Data from the assay component ATG_TA_CIS was analyzed into 1 assay endpoint. This assay endpoint, ATG_TA_CIS, was analyzed with bidirectional fitting relative to DMSO as the negative control and baseline of activity. Using a type of inducible reporter, measures of mRNA for gain or loss-of-signal activity can be used to understand the background control at the transcription factor-level as they relate to the gene . Furthermore, this assay endpoint can be referred to as a secondary readout, because this assay has produced multiple assay endpoints where this one serves a background control function. To generalize the intended target to other relatable targets, this assay endpoint is annotated to the background measurement intended target family, where the subfamily is internal marker.
# Human liver HepG2 cells are transiently transfected with multiple reporter transcription units (MRTUs) in 6-well plates using FuGene 6 reagent (Roche; 3 ml FuGene/1 mg DNA). The MRTU constructs are regulated by a cis-regulating element (promoter). […] A major difference between the CIS and TRANS system is that in CIS activities of endogenous TFs are measured, whereas the TRANS assay evaluates changes in activities of exogenous, chimeric NR-Gal4 proteins. […] At the end of 24 hour incubation, total RNA was isolated using TriZol reagent (Invitrogen). The isolated RNA is then reverse-transcribed using oligo(dT) primer and Mo-MLV reverse transcriptase (Invitrogen) with DNAse I (Ambion) treatment for 30 min. The one-tenth of the produced cDNA was amplified by PCR using Taq DNA polymerase (Invitrogen) and two reporter sequence-specific primers. The PCR products were fluorescently labeled by primer extension with 6-arboxyfluorescein (6-FAM) 5'-labeled reporter sequence-specific primer (2 min at 95 C, 20 s at 68 C and 10 min at 72 C) and these products were digested with 5U of HpaI (New England Biolabs) for 2h at 37 C. The fragments were purified using Qiaquick PCR columns (Qiagen), analyzed on an ABI 3130xL genetic analyzer (Applied Biosystems) with peak positions identified by using a set of X-rhodamine (ROX)-labeled MapMarker1000 molecular weight standards (BioVentures). The raw capillary electrophoresis data was processed using Attagraph software (Attagene).
Structure (SMILES),outcome,AC50
CCCCCCCCCCO[C@@H]1O[C@H](CO)[C@@H](O)[C@H](O)[C@H]1O,inactive,
CC(C)C(=O)c1ccccc1,inactive,
C=C1CC/C=C(\C)CC[C@@H]2[C@@H]1CC2(C)C,inactive,
CC=CC(=O)C1=C(C)C=CCC1(C)C,inactive,
c1ccc(OCCOc2ccccc2)cc1,inactive,
CC(C)OB(OC(C)C)OC(C)C,inactive,
CC(=O)Nc1cc(S(=O)(=O)O)cc2cc(S(=O)(=O)O)c(N=Nc3ccccc3)c(O)c12,inactive,
O=C(O)CS,inactive,
C=CC(=O)OCC(CO)(COC(=O)C=C)COC(=O)C=C,,100 µM (active)
NC(=O)c1c(Cl)cccc1Cl,inactive,
C#C[C@]1(O)CC[C@H]2[C@@H]3CCc4cc(O)ccc4[C@H]3CC[C@@]21C,inactive,132 µM (active)
C[C@H](CCC(=O)O)[C@H]1CC[C@H]2[C@@H]3CC[C@@H]4C[C@H](O)CC[C@]4(C)[C@H]3CC[C@]12C,,25.3 µM (active)
CCC=C(C)C=O,inactive,
[Cl][Dy]([Cl])[Cl],inactive,
CC(CO)(CO)[N+](=O)[O-],inactive,
CCCCOCCOCCO,inactive,
OCC=Cc1ccccc1,inactive,
CC(=O)CC(=O)N(C)C,inactive,
CC/C=C\CCOC(C)OCC (stereo not given),inactive,
CN1CCc2cccc3c2[C@H]1Cc1ccc(O)c(O)c1-3,inactive,

Structure (SMILES),outcome,AC50
NC(=O)c1cnccn1,inactive,
CC(C)=CC(=O)O,inactive,
CCC(CC)CO,inactive,
CC12CCC(C1)C(C)(C)C2O (stereo not given),inactive,
CCCCN(CCCC)CCCCCCN(CCCC)CCCC,inactive,
N#CCCNCCC#N,inactive,
CN(C)C(=O)Nc1ccccc1,inactive,
CC/C=C\CCCCO,inactive,
CC/C=C\C#N,inactive,
CC1=CC(O)CC(C)(C)C1 (stereo not given),inactive,
CCNC(=S)NCC,inactive,
CC(C)N(c1ccccc1)C(C)C,inactive,
C=CC(C)(CCC=C(C)C)OC(=O)CC (stereo not given),inactive,
CN(C)CCC=C1c2ccccc2CCc2ccccc21,inactive,
OCCN1CCOCC1,inactive,
O=C(O)c1ccccc1O,inactive,
CC(C)(O)CCc1ccccc1,inactive,
CCOC(=O)CC(C)C,inactive,
CCOCC(C)O (stereo not given),inactive,
